# Data taken from PubChem BioAssay.
# Values without a mark were called inactive. For some assays here: Entries with a potency or affinity are not part of this list. The source made the active and inactive calls. Unless noted, how the calls were made is not given here.
# Legend:
# [1] = antimalarial activity against Dd2 strain (AID 2302;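 active means growth inhibition above 50% at the single 2 µM test dose, taken to imply half-maximal potency below 2 µM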;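 further: 0% = DMSO untreated growth and 100% = chloroquine plus artemisinin killed control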); conditions: P. falciparum Dd2 in RBCs, LDH growth readout, 72 h; at 2 µM; hits give high values
# [2] = human hepatoma cell viability loss – ATP luminescence, cytotoxicity control for P. falciparum antimalarial project, primary screen (AID 2303;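 active means inhibition above 50%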;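 further: 0% = DMSO wells and 100% = digitonin-killed cells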); conditions: HepG2 viability, 24-48 h, at 10 µM, hits give high values
# [3] = molecular target: L-lactate dehydrogenase (Plasmodium falciparum (isolate CDC / Honduras)) (UniProt Q27743); assay: PfLDH activity inhibition – cell lysate, 3D7 strain, counter-screen for P. falciparum growth inhibition project (AID 2304);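 further: 0% = vehicle and 100% = reference inhibitor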; conditions: P. falciparum 3D7 crude extract, LDH APAD/NBT absorbance; at 2 µM; hits give high values
# Sequence of L-lactate dehydrogenase (Plasmodium falciparum (isolate CDC / Honduras)) (Q27743 whole entry, looked up): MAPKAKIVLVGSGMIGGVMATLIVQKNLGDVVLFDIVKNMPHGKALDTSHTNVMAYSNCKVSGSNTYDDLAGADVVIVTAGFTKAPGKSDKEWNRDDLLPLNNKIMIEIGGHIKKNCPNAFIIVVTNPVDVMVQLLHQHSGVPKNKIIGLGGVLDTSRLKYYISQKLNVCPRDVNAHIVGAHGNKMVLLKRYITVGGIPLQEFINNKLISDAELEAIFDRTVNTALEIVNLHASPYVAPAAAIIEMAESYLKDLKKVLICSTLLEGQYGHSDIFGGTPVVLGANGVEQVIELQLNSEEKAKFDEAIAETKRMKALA
# [4] = inhibition of 3D7 malaria parasite growth – strain 3D7 (AID 2306);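 further: 0% = DMSO wells and 100% = chloroquine plus artemisinin control wells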; conditions: P. falciparum 3D7 erythrocytic growth, LDH absorbance, 72 h; at 2 µM; hits give high values
# [5] = molecular target: Calcium-dependent protein kinase 1 (Plasmodium falciparum (isolate 3D7)) (UniProt P62344); assay: PfCDPK1 kinase inhibitors, biochemical, TCAMS library (AID 1159585; cut-off not given, nearly all actives have IC50 up to about 0.98 µM;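 further: inhibitors leave more ATP so luminescence rises with inhibition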); conditions: recombinant PfCDPK1, Kinase-Glo ATP depletion luminescence
# Sequence of Calcium-dependent protein kinase 1 (Plasmodium falciparum (isolate 3D7)) (P62344 whole entry, looked up): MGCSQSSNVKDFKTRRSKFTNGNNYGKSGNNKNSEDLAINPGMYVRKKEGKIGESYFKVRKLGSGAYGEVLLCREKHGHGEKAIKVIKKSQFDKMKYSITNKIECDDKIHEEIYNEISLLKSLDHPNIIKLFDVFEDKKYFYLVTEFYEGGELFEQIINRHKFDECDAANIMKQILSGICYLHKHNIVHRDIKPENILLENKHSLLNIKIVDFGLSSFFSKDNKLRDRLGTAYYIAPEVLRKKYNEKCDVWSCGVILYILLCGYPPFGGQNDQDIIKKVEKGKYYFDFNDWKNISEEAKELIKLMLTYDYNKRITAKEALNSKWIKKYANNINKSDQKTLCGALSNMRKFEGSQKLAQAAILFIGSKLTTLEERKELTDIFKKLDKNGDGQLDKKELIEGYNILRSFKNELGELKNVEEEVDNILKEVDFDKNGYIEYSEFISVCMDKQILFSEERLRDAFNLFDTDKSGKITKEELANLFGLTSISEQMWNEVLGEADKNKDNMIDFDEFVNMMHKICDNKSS
# [6] = molecular target: Plasmodium falciparum protein kinase 6 (PK6, PF3D7_1337100) (UniProt Q8IDW1); assay: PfPK6 kinase inhibitors, biochemical, TCAMS library (AID 1159586); conditions: recombinant PfPK6, Kinase-Glo ATP depletion luminescence
# Sequence of Plasmodium falciparum protein kinase 6 (PK6, PF3D7_1337100) (Q8IDW1 1-305): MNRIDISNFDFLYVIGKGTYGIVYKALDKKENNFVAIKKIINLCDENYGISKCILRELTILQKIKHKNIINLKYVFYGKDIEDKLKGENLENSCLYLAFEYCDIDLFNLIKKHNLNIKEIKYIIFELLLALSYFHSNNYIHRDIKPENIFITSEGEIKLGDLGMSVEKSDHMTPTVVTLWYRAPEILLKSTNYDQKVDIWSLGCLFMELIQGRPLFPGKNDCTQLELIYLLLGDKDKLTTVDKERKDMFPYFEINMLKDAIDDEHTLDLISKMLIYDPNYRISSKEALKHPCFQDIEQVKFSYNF
# [7] = molecular target: Protein kinase 7 (PK7), Plasmodium falciparum 3D7 (PF3D7_0213400) (UniProt Q7YTF7); assay: inhibition of Plasmodium PK7 catalytic activity – biochemical, TCAMS antimalarial set, Kinase-Glo luminescence (AID 1159587); conditions: recombinant PfPK7, Kinase-Glo ATP depletion luminescence
# Sequence of Protein kinase 7 (PK7), Plasmodium falciparum 3D7 (PF3D7_0213400) (Q7YTF7 1-343): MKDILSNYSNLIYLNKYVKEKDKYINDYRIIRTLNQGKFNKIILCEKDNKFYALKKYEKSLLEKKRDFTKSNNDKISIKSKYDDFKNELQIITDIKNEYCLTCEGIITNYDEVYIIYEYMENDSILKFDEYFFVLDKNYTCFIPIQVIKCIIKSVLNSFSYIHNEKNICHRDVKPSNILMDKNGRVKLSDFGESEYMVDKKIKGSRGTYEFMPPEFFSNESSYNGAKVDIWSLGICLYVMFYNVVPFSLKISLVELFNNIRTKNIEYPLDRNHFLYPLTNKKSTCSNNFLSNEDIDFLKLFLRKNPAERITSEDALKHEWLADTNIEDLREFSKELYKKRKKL
# [8] = molecular target: Calcium-dependent protein kinase 4 (Plasmodium falciparum (isolate 3D7)) (UniProt Q8IBS5); assay: PfCDPK4 kinase inhibitors, biochemical, TCAMS library (AID 1159588; cut-off not given, nearly all actives have IC50 up to about 0.91 µM); conditions: recombinant PfCDPK4, Kinase-Glo ATP depletion luminescence
# Sequence of Calcium-dependent protein kinase 4 (Plasmodium falciparum (isolate 3D7)) (Q8IBS5 whole entry, looked up): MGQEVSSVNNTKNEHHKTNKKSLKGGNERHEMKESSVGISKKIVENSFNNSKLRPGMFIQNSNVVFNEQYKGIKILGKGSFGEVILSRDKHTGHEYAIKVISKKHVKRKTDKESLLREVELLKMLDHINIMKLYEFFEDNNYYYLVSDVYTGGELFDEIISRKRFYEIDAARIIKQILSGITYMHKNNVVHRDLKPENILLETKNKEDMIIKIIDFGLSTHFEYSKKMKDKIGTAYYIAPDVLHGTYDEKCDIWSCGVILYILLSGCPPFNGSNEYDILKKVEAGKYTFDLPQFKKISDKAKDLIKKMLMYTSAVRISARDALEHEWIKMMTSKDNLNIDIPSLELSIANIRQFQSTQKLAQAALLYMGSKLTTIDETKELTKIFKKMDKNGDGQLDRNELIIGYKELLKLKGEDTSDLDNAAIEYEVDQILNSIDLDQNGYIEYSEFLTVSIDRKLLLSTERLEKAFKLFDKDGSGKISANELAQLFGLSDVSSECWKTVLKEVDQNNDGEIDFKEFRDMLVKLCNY
SMILES,growth inhibition [1],inhibition [2],inhibition [3],growth inhibition [4],outcome [5],outcome [6],outcome [7],outcome [8]
Cc1ccoc1C(=O)Nc1ccc(-c2cccc(-c3nc4c(C)cccc4[nH]3)c2)cc1,69% (active),15%,-4%,95% (active),inactive,inactive,inactive,inactive
Cc1c(CCC#N)c(NCc2ccccc2)n2c(nc3ccccc32)c1C#N,99% (active),16%,2%,100% (active),inactive,inactive,inactive,inactive
CC(Cc1ccc(NC(=O)c2ccc(CC(C)NCc3ccc(Cl)cc3)cc2)cc1)NCCc1cccc(Cl)c1 (stereo not given),75% (active),95% (active),-5%,101% (active),inactive,inactive,inactive,inactive
C=CCN1C(=O)C(=Cc2cc(Br)ccc2O)SC1=Nc1ccccc1,55% (active),-4%,-4%,96% (active),inactive,inactive,inactive,inactive
Nc1cccc(C=CC(=O)Nc2ccnc3ccccc23)c1,60% (active),7%,-1%,98% (active),inactive,inactive,inactive,inactive
Cc1cc(NN=Cc2ccc(Cl)cc2)c2cccc(C)c2n1,47%,-1%,2%,103% (active),inactive,inactive,inactive,inactive
O=C(NCCCCN1CCN(c2cccc3c2CCCC3)CC1)c1ccc(NC(=O)c2ccc(Cl)cc2)cc1,85% (active),35%,3%,101% (active),inactive,inactive,inactive,inactive
c1cc(CNC2CCCC2)cc(-c2ccc(CNc3ccc4ncccc4c3)cc2)c1,24%,32%,-9%,98% (active),inactive,inactive,inactive,inactive
Cc1ccccc1C1CCN(C2CCC(NC(=O)/C=C/c3ccc(C#N)cc3)CC2)CC1 (stereo not given),13%,39%,0%,87% (active),inactive,inactive,inactive,inactive
CC(C)c1cc(N)c2cc(NC(=O)COCC(=O)Nc3ccc4nc(C(C)C)cc(N)c4c3)ccc2n1,95% (active),-8%,0%,95% (active),inactive,inactive,inactive,inactive
COc1ccc(C=NNc2cc(C)nc3ccc(OC)cc23)c(OC)c1,95% (active),23%,-5%,100% (active),inactive,inactive,inactive,inactive
O=C(C=Cc1ccc(Cl)c(Cl)c1)NCCCCCN1CCC(CCNC(=O)/C=C/c2ccccc2)CC1,1%,25%,-7%,97% (active),inactive,inactive,inactive,inactive
O=C(/C=C/c1ccc(Cl)c(Cl)c1)N1CCC(NCc2ccc3[nH]ccc3c2)CC1,1%,44%,-2%,97% (active),inactive,inactive,inactive,inactive
O=C(NC1CCN(Cc2ccccc2)C1)c1ccc(Nc2ccc(Br)cc2)nc1 (stereo not given),21%,19%,-1%,94% (active),inactive,inactive,inactive,inactive
COC(=O)[C@@H](NC(=O)[C@H](Cc1ccc(OC)c(OC)c1)Nc1ccc(C#N)c2ccccc12)c1ccc(O)cc1,100% (active),6%,5%,101% (active),inactive,inactive,inactive,inactive
O=C1COC2(CN1C1CCN(Cc3ccc(O)c(Cl)c3)C1)c1ccccc1-c1ccccc12 (stereo not given),63% (active),5%,3%,93% (active),inactive,inactive,inactive,inactive
COC(=O)c1ccc2nc(-c3ccc(C(=O)NCc4ccc(Cl)c(Cl)c4)cc3)[nH]c2c1,3%,1%,-2%,95% (active),inactive,inactive,inactive,inactive
Cc1noc(C)c1-c1ccc2c(Nc3ccccc3C(C)(C)C)c(C(=O)NC3CCCC3)cnc2c1,79% (active),27%,-3%,93% (active),inactive,inactive,inactive,inactive
COc1ccc(C(=O)[C@H]2C[C@@H]2CN(C)CC(O)c2cc(C)c(OC)cc2C)cc1 (stereo not given in full),77% (active),8%,-3%,90% (active),inactive,inactive,inactive,inactive
COc1cc(N)cc2sc(N)nc12,99% (active),0%,-2%,99% (active),inactive,inactive,inactive,inactive

SMILES,growth inhibition [1],inhibition [2],inhibition [3],growth inhibition [4],outcome [5],outcome [6],outcome [7],outcome [8]
O=C(/C=C/c1ccc(Cl)c(Cl)c1)NC1CCC(CN2CCC(c3nc4ncccc4[nH]3)CC2)CC1 (stereo not given),2%,7%,-1%,101% (active),inactive,inactive,inactive,inactive
COc1ccc(NC(=O)c2ccc(-c3nc(-c4cccc(C(F)(F)F)c4)cs3)cc2)cc1N1CCN(C)CC1,59% (active),29%,6%,98% (active),inactive,inactive,inactive,inactive
CC(=O)N(C)c1cccc(C(=O)Nc2ccc(-c3cccc(-c4nc5ccc(C(F)(F)F)cc5[nH]4)c3)cc2)c1,10%,79% (active),-2%,94% (active),inactive,inactive,inactive,inactive
O=C(/C=C/c1ccc(Cl)c(Cl)c1)NCCCCCN1CCC(CCCNC(=O)Nc2ccc(C(F)(F)F)cc2)CC1,19%,-2%,-7%,91% (active),inactive,inactive,inactive,inactive
CCOC(=O)C(=O)N1c2ccc(OCC)cc2-c2c(ssc2=S)C1(C)C,100% (active),5%,-4%,99% (active),inactive,inactive,inactive,inactive
Cc1nc(-c2ccc(C(F)(F)F)cn2)sc1C(=O)N1CCc2cc3nccc(N4CCN5CCC[C@H]5C4)c3cc21,72% (active),5%,0%,100% (active),inactive,inactive,inactive,inactive
Cc1cccc2[nH]c(-c3cccc(-c4cccc(NC(=O)c5cncn5C)c4)c3)nc12,91% (active),-1%,0%,103% (active),inactive,inactive,inactive,inactive
CC(C)C(=O)NC(c1cccs1)c1cc(Cl)c2cccnc2c1O (stereo not given),91% (active),23%,-2%,91% (active),inactive,inactive,inactive,inactive
CN(C)CCC1CCCc2ccc(NC(=O)Nc3ccc(-c4ccncc4)c4ccccc34)cc21 (stereo not given),27%,34%,6%,89% (active),inactive,inactive,inactive,inactive
Cc1c(C)c2c(c(C)c1O)CC[C@](C)(C(=O)N1CCC(CCN3CCC(c4c[nH]c5ccccc45)CC3)CC1)O2,74% (active),31%,0%,99% (active),inactive,inactive,inactive,inactive
Cc1ccc(CNc2ccc3ncc(-c4cccc(C(=O)NCCN(C)C)c4)n3n2)c(C)c1,78% (active),97% (active),-3%,100% (active),inactive,inactive,inactive,inactive
COc1ccc(-c2ccc(NC(=O)c3ccc(C#N)cc3)cc2)cc1CN(C)CCO,44%,41%,9%,99% (active),inactive,inactive,inactive,inactive
CC(=O)N(C)C1CCN(Cc2cccc(-c3ccc(-c4nc5ccc(F)cc5[nH]4)cc3)c2)C1 (stereo not given),19%,24%,0%,92% (active),inactive,inactive,inactive,inactive
Cc1csc2nc(-c3ccccn3)nc(Nc3ccncn3)c12,85% (active),47%,-3%,97% (active),inactive,inactive,inactive,inactive
Cc1cc(NN=Cc2ccc(Cl)cc2)c2ccc(F)cc2n1,87% (active),6%,-2%,100% (active),inactive,inactive,inactive,inactive
O=C(Nc1cccc(-c2cccc(-c3nc4ccccc4[nH]3)c2)c1)Nc1ccc(F)c(F)c1F,95% (active),78% (active),-1%,98% (active),inactive,inactive,inactive,inactive
Cn1cncc1C(=O)Nc1cccc(-c2ccc(-c3nc4ccc(F)cc4[nH]3)s2)c1,27%,-9%,1%,99% (active),inactive,inactive,inactive,inactive
CC(C)(C)CCN1CCC(NC(=O)c2ccc(-c3cccc(C(F)(F)F)c3)s2)CC1,88% (active),95% (active),-2%,93% (active),inactive,inactive,inactive,inactive
COc1ccc(Br)cc1/C=C/C(=O)Nc1ccc2c(c1)CCCN(C)C2,10%,8%,1%,84% (active),inactive,inactive,inactive,inactive
Cc1nc2ccccc2c(=O)n1N=Cc1ccccc1[N+](=O)[O-],26%,-8%,3%,94% (active),inactive,inactive,inactive,inactive
